Measured values published in PubChem BioAssay AID434939 (The Scripps Research Institute Molecular Screening Center, 2010).
The whole screen tested about 2,300 compounds, of which about 2,000 (87%) were called active. Rule as the data show it: active = activation above about 11%; inactive = the rest. The set was probably picked from earlier hits. The list is a sample of the results.

target: Nuclear receptor subfamily 1 group I member 2 (Homo sapiens) (UniProt O75469); test: human PXR activators, counter-screen for AHR activator project, cell-based, luciferase luminescence (AID 434939); details: cell-based PXR reporter, at 11.6 µM, hits give high values;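 also: human hepatoma DPX-2 cells expressing full-length human PXR; 0% = DMSO and 100% = reference agonist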
Sequence (O75469 whole entry, looked up): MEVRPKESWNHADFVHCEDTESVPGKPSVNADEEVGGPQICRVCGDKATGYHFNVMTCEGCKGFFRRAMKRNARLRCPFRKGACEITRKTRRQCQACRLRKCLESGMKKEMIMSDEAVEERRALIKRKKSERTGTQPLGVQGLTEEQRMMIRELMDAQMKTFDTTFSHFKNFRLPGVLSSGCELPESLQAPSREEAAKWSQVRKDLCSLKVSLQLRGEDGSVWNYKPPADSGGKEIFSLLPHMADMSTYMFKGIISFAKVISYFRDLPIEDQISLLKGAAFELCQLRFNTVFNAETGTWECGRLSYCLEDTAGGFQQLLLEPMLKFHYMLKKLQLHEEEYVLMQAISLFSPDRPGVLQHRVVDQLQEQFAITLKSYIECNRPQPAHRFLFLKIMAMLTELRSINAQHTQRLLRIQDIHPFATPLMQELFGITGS

Row | SMILES | activation
1 | Brc1ccc(-c2noc(-c3ccccc3)n2)o1 | 20.2% (active)
2 | O=C(Nc1ccc(-c2csc(Nc3cccc(C(F)(F)F)c3)n2)cc1)c1cccc(C(F)(F)F)c1 | 5.47% (inactive)
3 | C/C(CC1CC(C)(C)OC1=O)=N/Nc1nc(-c2ccccc2)cs1 (configuration not stated) | 189% (active)
4 | Cc1cc(O)c(C(=O)/C=C/c2c(F)c(F)c(F)c(F)c2F)c(=O)o1 | 23.8% (active)
5 | O=C(Nc1cccc(Br)c1)c1ccc2snnc2c1 | 22.9% (active)
6 | Nc1[nH][nH]c(=O)c1N=Nc1ccc2c(c1)OCO2 | 11.2% (active)
7 | COc1cccc(OC)c1C(=O)Nc1ccc(N2CCCCC2)cc1 | 53.1% (active)
8 | COc1ccccc1Nc1ncnc2c1oc1ccccc12 | 21.1% (active)
9 | Brc1ccc(C2CC(c3ccccc3)=Nc3ccccc3N2)cc1 (configuration not stated) | 39.7% (active)
10 | O=C(Nc1ccc(Cl)cn1)c1cnn2cccnc12 | 35.9% (active)
11 | C/C(=N\NC(=O)CNc1cccc2ccccc12)c1ccc(Br)s1 | 13.8% (active)
12 | COc1cc(NC(=O)c2ccc(-c3csc(C)n3)cc2)c(OC)cc1Cl | 20.9% (active)
13 | CCOC(=O)N1CCN(C(=O)c2cc3c(-c4ccc(Cl)cc4)nn(C)c3s2)CC1 | 48.9% (active)
14 | O=C(N/N=C/c1c[nH]c2ccccc12)c1cc2ccccc2o1 | 7.59% (inactive)
15 | Cc1ccnc(NC(=O)c2ccc(Cl)c([N+](=O)[O-])c2)c1 | 42.9% (active)
16 | CNC(=O)c1ccc2nc(NC(C)=O)sc2c1 | 9.52% (inactive)
17 | N#C/C(=C(/O)COc1cccc2ccccc12)c1nc2ccccc2[nH]1 | 29.3% (active)
18 | S=c1nc2ccccc2c2nc(-c3cccnc3)[nH]n12 | 24.9% (active)
19 | CC(=O)Nc1ccc(-c2nc3ccccc3o2)cc1 | 10.9% (active)
20 | COc1ccc(Nc2nc(-c3ccccc3)cs2)cc1 | 12.8% (active)
21 | Cc1cccc(NC(=O)Nc2ccc3c(c2)OCO3)n1 | 46.3% (active)
22 | Cn1nc(-c2ccc(Cl)cc2)c2cc(C(=O)NCc3ccco3)sc21 | 26.7% (active)
23 | COc1cccc(-n2c(SCC(=O)NC3CCCCC3)nc3n[nH]c(C)c3c2=N)c1 | 160% (active)
24 | Cc1nc2sc(C(=O)c3ccccc3)c(N)c2c2c1CCCC2 | 69.6% (active)

Row | SMILES | activation
25 | CCn1ccnc1CN(C)Cc1nc(-c2ccc3c(c2)OCO3)no1 | 37.5% (active)
26 | COc1ccccc1NC(=O)C1=C(C)NC2=C(C(=O)CCC2)C1c1ccc(C)o1 (configuration not stated) | 111% (active)
27 | CCOc1ccccc1NC(=O)c1cccnc1 | 24.9% (active)
28 | CN(C)c1nc(Nc2ccc(Cl)c(Cl)c2)nc(N(C)C)n1 | 23.1% (active)
29 | Cc1noc(C)c1/C=N/Nc1ccc2ccccc2n1 | 25.9% (active)
30 | COCCNc1nc(-c2ccccc2)nc2c1oc1ccccc12 | 28.9% (active)
31 | Cn1c(C(=O)NCCc2ccsc2)cc2c(=O)n(C)c3ccccc3c21 | 75.7% (active)
32 | Cc1ccc(NC(=O)Nc2cccnc2)cc1 | 19.7% (active)
33 | CN(C)S(=O)(=O)Oc1ccccc1C(=O)Nc1ccccc1Cl | 82.8% (active)
34 | COc1ccc(NC(=O)c2ccco2)cc1NC(=O)c1ccc(C#N)cc1F | 14.9% (active)
35 | NNc1nc2c(Cl)cccc2s1 | 8.29% (inactive)
36 | Cc1nnc(NC(=O)/C=C/c2ccco2)s1 | 36.6% (active)
37 | CSc1ncccc1C(=O)Nc1nc2ccc(F)cc2s1 | 11.7% (active)
38 | Cn1cc(Cl)c(C(=O)NNC(=S)Nc2cccc(Cl)c2)n1 | 22.8% (active)
39 | CC(C)C(=O)Nc1c(C(=O)c2ccc(F)cc2)oc2ccccc12 | 25.4% (active)
40 | Cc1ccc(NC(=O)NNC(=O)c2sccc2-n2cccc2)cc1 | 27% (active)
41 | CCNC(=S)N1CCC(c2nc3cc(C)c(C)cc3[nH]2)CC1 | 21.2% (active)
42 | CC(C)n1cnc2c(Nc3cccc(Cl)c3)nc(N(CCO)CCCO)nc21 | 255% (active)
43 | COc1ccc(Nc2nnc(C)c3ccccc23)cc1 | 73.7% (active)
44 | CCOC(=O)c1ccc2[nH]c3c(c2c1)CCCC3NC=O (configuration not stated) | 5.7% (inactive)
45 | Cc1csc(NC(=S)Nc2cccc(Cl)c2)n1 | 21.6% (active)
46 | O=C(Nc1cc(S(=O)(=O)Nc2ccc(Cl)cc2)ccc1O)c1ccc(F)cc1F | 38.8% (active)
47 | O=C(NC1CC1)C1=C[C@H](c2c[nH]c3ccccc23)C[C@H](OCc2ccc(CO)cc2)O1 | 22.2% (active)
48 | Cc1nn2c3cc(N4CCOCC4)ccc3nc2c2ccccc12 | 63.2% (active)

Row | SMILES | activation
49 | COc1cccc(-c2nc3cc(C)ccc3o2)c1 | 31.3% (active)
50 | COc1ccccc1N1CCN(C(=O)c2cc3c(-c4ccc(Cl)cc4)nn(C)c3s2)CC1 | 39.5% (active)
51 | O=C(NCCCn1ccnc1)c1cc(-c2ccccc2)on1 | 41.3% (active)
52 | OCCNc1nc(Nc2ccc(Cl)c(Cl)c2)nc2ccccc12 | 13.8% (active)
53 | COc1cc(/C=N/N=C(\N)c2nonc2N)cc(OC)c1OC | 14.7% (active)
54 | Cc1cc(N2CCOCC2)nc(-c2ccc(Br)cc2)n1 | 43.3% (active)
55 | Cc1nn(-c2ccccc2)c2[nH]c(C(F)(F)F)cc(=O)c12 | 25.8% (active)
56 | CC1Cc2ccccc2N1C(=O)CSc1nnc(C2CC2)n1C (configuration not stated) | 80.9% (active)
57 | CCN(CC)C(=O)Oc1ccc(Br)cc1C(=O)Nc1ccc(F)c(Cl)c1 | 176% (active)
58 | Cc1ccc(-c2nc(C#N)c(NCCCn3ccnc3)o2)cc1 | 34.4% (active)
59 | O=C(Nn1c(-c2ccc(Cl)cc2)nc2ccccc2c1=O)c1cccnc1Cl | 14.3% (active)
60 | Brc1ccc(C2=CC(c3ccco3)n3ncnc3N2)cc1 (configuration not stated) | 15% (active)
61 | NC(=O)Nc1ccccc1C(=O)NCCc1ccccc1 | 18.7% (active)
62 | Cc1cccc(NC(=O)c2ccc3ccccc3n2)n1 | 20.3% (active)
63 | c1cnc(N2CCN(c3ccc4ccccc4n3)CC2)nc1 | 36.7% (active)
64 | O=C(Nc1ccc(C(F)(F)F)cc1)c1cccc(-n2cnnn2)c1 | 16.3% (active)
65 | O=C(Cn1c(NCCO)nc2ccccc21)c1ccc(Cl)cc1Cl | 31.4% (active)
66 | COc1cc(CNCc2ccc3c(c2)OCO3)c([N+](=O)[O-])cc1OC | 36.7% (active)
67 | O=C(Nc1cccc(Cl)c1)C1CCCN(c2cnccn2)C1 (configuration not stated) | 29.6% (active)
68 | C=CCNC(=O)CSc1nc2sc(C)c(C)c2c(=O)[nH]1 | 16.4% (active)
69 | CCn1c2ccccc2c2cc(NC(=O)C/C(C)=N/NC(=O)c3ccccc3N)ccc21 | 45.7% (active)
70 | COc1ccc(C(=O)Nc2ccccc2C(=O)N/N=C/c2ccccc2OC)cc1 | 28% (active)
71 | S=c1[nH]nc(-c2cc(-c3ccsc3)n[nH]2)n1-c1ccccc1 | 13.7% (active)
72 | O=C(Nc1ccc(C2CC2(Cl)Cl)cc1)c1cccc([N+](=O)[O-])c1 (configuration not stated) | 19.2% (active)
